Potency and affinity values are given separately.
Each compound was assayed against T1, Ubiquitin-activating enzyme e1, putative (Leishmania donovani (strain BPK282A1)) (UniProt E9BSI1) (assay: Leishmania donovani Ubiquitin Activating Enzyme (LdE1)). Conditions: 30 µM.
T1 sequence (whole entry): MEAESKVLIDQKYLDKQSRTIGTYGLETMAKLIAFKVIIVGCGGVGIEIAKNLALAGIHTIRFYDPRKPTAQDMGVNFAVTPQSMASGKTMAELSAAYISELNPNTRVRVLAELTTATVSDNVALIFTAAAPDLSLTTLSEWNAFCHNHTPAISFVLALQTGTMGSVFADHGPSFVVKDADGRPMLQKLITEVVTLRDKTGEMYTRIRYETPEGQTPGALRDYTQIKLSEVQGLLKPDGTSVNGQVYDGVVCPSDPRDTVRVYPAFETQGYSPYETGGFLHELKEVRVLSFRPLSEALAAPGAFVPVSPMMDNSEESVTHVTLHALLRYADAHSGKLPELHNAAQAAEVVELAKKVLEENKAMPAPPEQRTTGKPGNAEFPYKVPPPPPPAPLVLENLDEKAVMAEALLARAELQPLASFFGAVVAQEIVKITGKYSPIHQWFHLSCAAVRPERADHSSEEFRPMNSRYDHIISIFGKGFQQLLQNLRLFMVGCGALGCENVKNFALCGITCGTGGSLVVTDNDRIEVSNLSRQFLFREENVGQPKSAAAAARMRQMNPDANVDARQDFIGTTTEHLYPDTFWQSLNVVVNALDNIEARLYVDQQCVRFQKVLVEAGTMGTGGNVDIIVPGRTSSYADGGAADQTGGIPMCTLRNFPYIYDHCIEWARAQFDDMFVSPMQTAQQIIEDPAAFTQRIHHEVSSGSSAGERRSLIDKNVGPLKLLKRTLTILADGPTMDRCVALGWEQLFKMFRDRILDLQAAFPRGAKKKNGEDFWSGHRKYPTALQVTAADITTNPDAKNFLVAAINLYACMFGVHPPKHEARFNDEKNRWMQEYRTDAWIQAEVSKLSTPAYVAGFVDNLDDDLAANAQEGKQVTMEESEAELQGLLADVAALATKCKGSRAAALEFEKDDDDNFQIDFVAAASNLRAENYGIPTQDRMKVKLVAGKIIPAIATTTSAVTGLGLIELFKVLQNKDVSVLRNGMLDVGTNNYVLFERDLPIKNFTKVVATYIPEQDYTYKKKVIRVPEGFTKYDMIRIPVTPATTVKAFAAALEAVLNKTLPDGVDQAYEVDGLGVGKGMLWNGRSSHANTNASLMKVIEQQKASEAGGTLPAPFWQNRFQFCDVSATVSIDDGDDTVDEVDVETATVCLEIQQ
Assay type: functional
Parameters: scale not given: direction of the effect not stated beside the values
With `CC(C)COC(C)C(=O)NCc1ccc(OC(C)C)nc1` (stereo not given) the Percent Effect was 15.6%. In the case of `CCc1n[nH]c(C2CN(CCc3cccs3)CCO2)n1` (stereo not given), the Percent Effect is reported as 11.4%. In the case of `CC(=O)N1CCCC(c2ccc(Nc3nc(C)cc(C)n3)cn2)C1` (stereo not given), the Percent Effect is reported as 5.33%. Compound `CN(CC1(O)CCCN(CCC2CCCCC2)C1=O)C1CCOCC1` (stereo not given) has a Percent Effect of 10.7%. In the case of `Cc1noc(C2CCC3(CCN(C(=O)c4c(C)noc4C)CC3)O2)n1` (stereo not given), the Percent Effect is reported as 2.7%. For `COc1ncccc1NC(=O)N1CCC(CNC(C)=O)CC1`, the Percent Effect was 5.33%. Compound `CN1CCN(CCCNC(=O)c2cc(Cl)c3c(c2)OCO3)CC1` has a Percent Effect of 9.72%. `O=C(NS(=O)(=O)c1ccc2c(c1)OCCO2)c1ccc(Br)cc1F` was tested, and the Percent Effect was -13.9%. Work on `CCN1CCC(CNC(=O)C2(c3cccc(C)c3)CC2)C1` (stereo not given) yielded a Percent Effect of -1.27%. `CC(C)N(C)Cc1cnc2n1CCN(CCc1ccccc1)C2` gave a Percent Effect of 5.41%. With `CNc1nc2c(c(C(=O)N3CCCC3)n1)CN(Cc1nccn1C)CC2` the Percent Effect was 16.4%. In the case of `Cc1ccc(-n2nnc(CC(=O)N3CCSCC3)c2C)cc1`, the Percent Effect is reported as 20.8%. `Cc1nc(CN2CCCC(N(C)Cc3nnsc3Cl)C2)no1` (stereo not given) gave a Percent Effect of 5.2%. For `Cc1nc(-c2ccccc2)sc1C(=O)NCCNc1ncccn1`, the Percent Effect was -2.63%. `Cc1cc(=O)n(CC(=O)NCCC(C)C)c(-c2cccc(Cl)c2)n1` showed a Percent Effect of 2.6%. In the case of `CCn1ccnc1CN(C)C1CCCN(CCc2ccccc2)C1` (stereo not given), the Percent Effect is reported as 0%. `CCN1CCN(c2ncc(-c3cc(C)no3)c(-c3ccoc3C)n2)CC1` was tested, and the Percent Effect was 12.2%. `COc1ccccc1CC(=O)N1CCC(NCc2c[nH]nc2C)CC1` was tested, and the Percent Effect was 13.5%. `CN(Cc1cccc(F)c1)C1CCN(CCc2ccccn2)CC1` was tested, and the Percent Effect was 21.6%. `CC(C)c1nc2n(n1)CC(NCc1nc(-c3cccnc3)no1)CC2` (stereo not given) gave a Percent Effect of 2.6%.
